Assay results from PubChem BioAssay AID1259339 (Broad Institute, 2017).
Active and inactive are the calls of the source.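 Rule for the calls: active = fitted AC50 no higher than ten times the top tested dose (cut at about 90 µM in these data); inconclusive = flat curve with 30 to 70% signal loss, or bad fit; inactive = AC50 beyond ten times the top dose.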

test: TruHit bead signal quenchers or artefacts – biochemical, TruHit kit, artefact control, dose response (AID 1259339); conditions: TruHit alphaLISA kit signal interference counterscreen; series mostly up to 80 µM

Row | SMILES | AC50
1 | O=C(COC(=O)c1ccc(S(=O)(=O)NCc2ccco2)cc1)Nc1ccc(Cl)cn1 | > 160 µM (inactive)
2 | CC(C(=O)N1CCCC1)N1CCN(c2ccccc2O)CC1 (stereo unspecified) | inactive
3 | NC(=O)C1(N2CCCCC2)CCN(c2ncc(NC(=O)c3ccccc3F)cc2C(=O)O)CC1 | inactive
4 | O=C(Nc1nnc(-c2ccco2)s1)c1ccccc1 | inactive
5 | O=C1CC2(CCN(C(=O)Nc3ccccc3)CC2)CN1Cc1ccc(Cl)cc1 | inactive
6 | O=S(=O)(Nc1nc2ccc(S(=O)(=O)N3CCCCC3)cc2s1)c1ccccc1 | 76.8 µM (active)
7 | c1ccc(-c2nc(-c3ccco3)n3ccccc23)cc1 | 27.2 µM (active)
8 | CC(C)(C)c1ccc(-c2nc(C#N)c(NCc3ccncc3)o2)cc1 | 22.1 µM (active)
9 | COc1ccc(NC(=O)c2nc(Nc3ccccc3)c3ccccc3n2)cc1 | inactive
10 | COCCC(=O)N1CCCC2(CCN(CCN3CCCC3)C2=O)C1 (stereo unspecified) | inactive
11 | O=C(O)c1ccccc1/C=N/NC(=O)c1cc(-c2ccco2)nc2ccccc12 | 36 µM (active)
12 | O=C(COC(=O)CCC(=O)c1cccs1)NCc1ccco1 | inactive
13 | Nc1ccc(-c2cccc(CN3CCCC3)c2)cc1 | inactive
14 | O=C(Nc1nccs1)c1cc(-c2ccco2)nc2ccccc12 | 29 µM (active)
15 | CCc1nccn1CCC(=O)N1C[C@H](CO)C[C@H](CN2CCCC2)C1 | inactive
16 | NC(=O)C1(N2CCCCC2)CCN(c2ncc(NC(=O)c3cccs3)cc2C(=O)O)CC1 | inactive
17 | CCc1nc(OCc2ccco2)c2sc3nc4c(cc3c2n1)COC(C)(C)C4 | inactive
18 | O=C(O)Cc1c[nH]c2cccc(O)c12 | 11.3 µM (active)

Row | SMILES | AC50
19 | CN(C)c1ccc(CN2C[C@H]3CC[C@@H]2CN(C(=O)c2ccncc2)C3)cn1 | inactive
20 | CCN1CCN(C(=O)c2cc(-c3ccco3)nc3ccccc23)CC1 | > 160 µM (inactive)
21 | Cc1cnc(C)c(N2CCN(C(=O)[C@H]3CC[C@@H](N)C3)CC2)n1 | inactive
22 | Cc1ccc2cc(CN(Cc3ccco3)S(C)(=O)=O)c(=O)[nH]c2c1 | inactive
23 | CC(C)C(CC(=O)NCc1ccco1)c1ccco1 (stereo unspecified) | 66.5 µM (active)
24 | COc1ccc(S(=O)(=O)N2CCOCC2)cc1NC(=O)c1cccc(-n2cccc2)c1 | 36.1 µM (active)
25 | N#Cc1c(N)oc(-c2ccco2)c1-c1ccco1 | 29.9 µM (active)
26 | O=C1CS/C(=N\N=C\c2ccco2)N1c1ccccc1 | 30.8 µM (active)
27 | COc1cccc(NC(=O)CN(C)C(=O)c2cc3c(s2)CCC3)c1 | 74.6 µM (active)
28 | O=C(NCc1ccco1)c1c2c(nc3ccccc13)CCC2 | 82.4 µM (active)
29 | Cc1ccc(N2NC(c3ccc(Br)cc3)=CCC2=O)cc1 | 66.7 µM (active)
30 | COc1ccc(NC(=O)CN(C)C(=O)c2cc(-c3ccco3)nc3ccccc23)cc1 | 36.6 µM (active)
31 | COc1ccc(S(=O)(=O)N2CCN(C(=O)c3cc4c(s3)CCC4)CC2)cc1 | > 160 µM (inactive)
32 | CCc1ccc(Nc2nc(C(=O)NCc3ccc(N(C)C)cc3)nc3ccccc23)cc1 | inactive
33 | CC1=CCC(C(=O)O)C(C(=O)NC2CCCCC2)C1 (stereo unspecified) | inactive
34 | O=c1/c(=C/c2ccco2)sc2nc3ccccc3n12 | > 160 µM (inactive)
35 | CCOC(=O)C1CCN(C(=O)CN(Cc2ccccc2)S(C)(=O)=O)CC1 | inactive
36 | COc1ccc(-c2nnc(-c3nc(Nc4ccc(NC(C)=O)cc4)c4ccccc4n3)o2)cc1 | > 160 µM (inactive)
